# tim10-1 inh: inhibits growth of tim10-1 mutant yeast | S. cerevisiae tim10-1 ts strain growth, BacTiter-Glo, 24 h | inhibition, % at 20 µM | 2.2% of 330,000 active | AID 463190;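 active means inhibition of at least 40%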;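 further: mutant grown at 25 °C; 0% = DMSO wells with yeast and 100% = wells holding no yeast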
# NALP1 inh: NALP1 inhibition; 0.61% of 280,000 active; S. cerevisiae NALP1/ASC/caspase-1 growth, X-gal OD620, 72 h; inhibition, % at 10 µM; AID 2071; in the data active means inhibition mostly above about 24%, no sharp cut-off; inactive means mostly below about 32%
# V-ATPase pH: alters yeast V-ATPase proton transport | S. cerevisiae, pHLuorin cytosolic pH fluorescence | 0.37% of 350,000 active | response, % at 10 µM; in the data active means response mostly above about 7.3%, no sharp cut-off; inactive means mostly below about 5.4%; further: actives read high
# TIM10 inh: inhibits growth of TIM10 yeast strain. S. cerevisiae TIM10 strain growth, BacTiter-Glo luminescence, 24 h. inhibition, % at 10 µM. 1.4% of 330,000 active;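 active means inhibition of 40% or more at the single tested concentration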;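 further: wild-type TIM10 isogenic control strain grown at permissive 25 °C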
# tim23-1 inh: growth inhibitors of tim23-1 mutant yeast. S. cerevisiae tim23-1 growth, BacTiter-Glo luminescence, 24 h. inhibition, % at 20 µM. 1.3% of 330,000 active;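 active means growth inhibition of the mutant yeast at or above 50%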;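 further: temperature-sensitive mutant grown at 25 °C; plate controls were DMSO-treated mutant yeast for no effect and medium wells lacking yeast for full effect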
# NLRP3 yeast inh: blocks the NALP3 inflammasome reconstituted in yeast; inhibition, % at 10 µM; 0.39% of 330,000 active; Yeast reconstituted NLRP3/ASC/caspase-1, beta-gal luminescence, 24 h;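 active means inhibition of 50% or more; inactive means inhibition below 50%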;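 further: plate controls were induced DMSO wells for no effect and uninduced yeast grown without galactose for full effect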
# tim23-1 conf: tim23-1 yeast growth inhibition, confirmed. S. cerevisiae tim23-1 growth, BacTiter-Glo luminescence, 24 h. shares compounds with tim23-1 inh. AID 463218. inhibition, % at 20 µM. 83% of 4,400 active;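 active means inhibition above about 39% in either of two replicate wells at 20 µM, limit read from the data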;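 further: temperature-sensitive tim23-1 mutant grown at 25 °C; 0% = DMSO wells with yeast and 100% = medium wells without yeast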
# Active calls of the source: *; . = no result given. Shown are actives, neighbours in structure and some others; about 4.2% of the full set was active somewhere.
SMILES,tim10-1 inh,NALP1 inh,V-ATPase pH,TIM10 inh,tim23-1 inh,NLRP3 yeast inh,tim23-1 conf
O=C1OCCN1C(=O)[C@H]1[C@H](c2ccc(F)cc2)C(c2cccc(Cl)c2)=NN1c1ccccc1,32,.,1,11,46,.,.
Oc1c(C(c2ccccc2Cl)N2CCCC2)ccc2cccnc12 (configuration not stated),25,26,2,10,65*,24,59*
CC(C)OCCCNS(=O)(=O)c1ccc2ccccc2c1,37,-2,4,13,6,24,.
CCN(CC)c1ccc2c(C)c(Cl)c(=O)oc2c1,9,-14,-1,27,50*,26,53*
CCOC(=O)c1c(C)[nH]c(C)c1S(=O)(=O)NCC1CCN(Cc2ccc(C)cc2)CC1,9,15,6,4,4,8,.
CC1CC(C)CN(C(=O)COc2ccc(-c3nnco3)cc2)C1 (configuration not stated),9,2,0,-7,25,4,.
CC(C)(C)c1ccc(OCC(=O)NCc2ccco2)c(Br)c1,34,28,2,34,56*,27,62*
CC1(C)CC(=O)C(N=Nc2cccnc2)=C(O)C1,8,.,-5,5,52*,-13,23
COc1cccc(-c2nnc3sc(-c4ccccc4)nn23)c1,22,9,0,3,40,32,.
CN(C)c1nc(N)c([N+](=O)[O-])c(N2CCCCCC2)n1,33,18,-2,9,54*,21,39*
Cc1cc(C)c(OCCCON2C(=O)CCC2=O)c(Br)c1,19,-2,0,-5,2,16,.
CCN(CC)c1nc(N)nc(N(c2ccccc2)c2ccccc2)n1,36,20,-3,4,57*,-13,50*
C=CCNc1nc2ccccc2nc1NS(=O)(=O)c1ccc(F)cc1,32,-10,-1,-3,39,7,.
C=CCSc1n[nH]c(-c2cccs2)n1,24,21,0,-3,19,25,.
Cc1csc2ncnc(N3CCN(C(=S)Nc4ccc(C(F)(F)F)cc4)CC3)c12,28,-1,2,23,21,18,.
Oc1ccccc1C1NN=C(c2ccccc2)S1 (configuration not stated),14,8,-4,28,58*,32,54*
C/C(=N\Nc1cc(N2CCCCC2)nc(C)n1)c1ccc(Br)cc1,20,14,6,8,57*,23,49*
CC(OC(=O)c1ccc2ccccc2c1)C(=O)N(C)Cc1ccccc1 (configuration not stated),14,.,11,-28,19,36,.
O=C(NC1CCCc2c1cnn2-c1ccc(F)cc1F)c1csnn1 (configuration not stated),27,-2,2,6,15,13,.
Fc1ccc(Nc2nc(NCc3ccco3)c3ccccc3n2)cc1,-20,18,2,-20,98*,49,4
COc1cc(C(=O)NCCC(=O)NC2CCCCCCC2)cc(OC)c1OC,10,4,3,7,56*,3,14
COc1ccc(-c2csc(NS(=O)(=O)c3ccc([N+](=O)[O-])cc3)n2)cc1,17,23,0,3,84*,13,9
c1ccc(-c2ccnc3nc(N4CCN(c5ccccc5)CC4)nn23)cc1,17,-1,0,30,51*,16,37
COc1cccc(-c2c(C#N)c(N)nc3c2c(C)nn3-c2ccccc2)c1O,17,12,-1,10,51*,6,27
CCC/C=N/Nc1nnc(Cc2ccccc2)c(=O)[nH]1,1,19,3,7,5,18,.
SMILES,tim10-1 inh,NALP1 inh,V-ATPase pH,TIM10 inh,tim23-1 inh,NLRP3 yeast inh,tim23-1 conf
COc1cccc(C(=O)Nc2cccc(-c3ccccc3)c2)c1,32,2,-1,25,55*,28,49*
Cn1cccc1CC(=O)NNC(=S)Nc1ccc(F)cc1,18,24,-2,10,11,30,.
N#C/C(=C\c1cccnc1)c1ccc([N+](=O)[O-])cc1,34,29,-1,28,55*,37,36
C/C(=C\C(=O)c1ccc(C)cc1)Nc1cccc(O)c1,3,10,0,-3,51*,34,34
NC(=O)CC(NC(=O)c1ccccc1)c1ccc(N2CCN(c3ccccc3)CC2)c([N+](=O)[O-])c1 (configuration not stated),-13,0,-1,-2,-11,5,.
Cc1nc(Nc2ccc(O)cc2)c2c3c(sc2n1)CCCC3,17,-8,-3,22,52*,14,45*
CC1CCC(NC(=O)CSc2ccc(S(=O)(=O)N(C)C)cn2)CC1 (configuration not stated),20,.,-3,5,12,8,.
CC(=O)Nc1ccc(C2CC(c3ccc(Cl)cc3)=NN2c2ccccc2)cc1 (configuration not stated),38,-7,-2,23,63*,-11,42*
COc1ccc(NC(=S)N(C)CC2COc3ccccc3O2)cc1 (configuration not stated),23,4,2,20,29,15,.
O=C(C1=C[C@@H](c2coc3ccccc3c2=O)C[C@@H](OCc2ccc(CO)cc2)O1)N1CCCCCCC1,16,4,2,15,29,-11,.
O=[N+]([O-])c1ccc2nc(Cl)nc(-c3ccccc3)c2c1,31,4,-3,40,54*,9,48*
COC(=O)c1sccc1NC(=S)NCc1ccc(Cl)cc1,27,.,-5,39,62*,4,53*
S=C(NCc1ccccn1)Nc1ccc(Cl)c(Cl)c1,33,23,2,27,56*,35,46*
Cc1nc(NCc2ccccn2)c2ccccc2n1,-15,1,1,-14,3,4,.
CCOc1c(Br)cc(CNc2ncn[nH]2)cc1OC,-19,37,-1,2,0,6,.
CCn1ccc(-c2ccccc2)c(C#N)c1=O,-9,10,0,-9,11,28,.
CCOc1cc2c3c(c1)C(C)=CC(C)(C)N3C(=O)C2=O,11,7,5,14,56*,29,56*
COc1ccc(N=C(C)C2=C(O)COC2=O)cc1,-11,-7,0,-15,96*,17,5
COc1cc(NC(=S)NC(=O)CCc2ccccc2)cc(OC)c1,25,8,6,39,51*,20,41*
N=c1c2c(-c3ccccc3)c(-c3ccccc3)n(Cc3ccco3)c2ncn1Cc1ccco1,32,15,-1,26,66*,-17,44*
O=C(Nc1ccnc(-c2cccnc2)n1)c1ccc(Cl)c(Cl)c1,19,-4,1,9,3,18,.
COC(=O)C1CCN(C(=O)c2cc(-c3ccc(Cl)s3)nc3ccccc23)CC1,15,.,2,10,52*,-1,52*
